Composite z-score and z-score data for 26 compounds are collected here from PubChem BioAssay.

The source made the active and inactive calls.

The subject of one assay is Neuregulin-1 EGF-like domain. As to the kind of experiment: small molecules binding NRG1 EGF domain – biochemical, small-molecule microarray, 635 nm fluorescence, primary screen (AID 1081).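 Also: binding of the protein to compounds printed on small-molecule microarray slides.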 Particulars: higher = more signal.
For the compound `[N-]=[N+]=Nc1ccccc1C[C@]1(C(=O)O)N=C(c2ccc(OCCCO)cc2)O[C@H]1c1ccccc1N=[N+]=[N-]`, the composite z-score was 1.04. The same measure, in the same setting: to `C=C(/C(=C/C[C@@H](OC(=O)c1ccncc1)c1cccc(OCCO)c1)c1cnc2ccccc2c1)C(C)C` belongs 1.17; to `CCCNC(=O)[C@@]1(Sc2ccc(C)cc2)CC(=O)N(C(C)C)[C@@H]1c1ccc(CO)cc1I`, -0.0039; to `C=CCNC(=O)[C@@H]1[C@H]2C(=O)O[C@H](c3ccccc3)[C@H](c3ccccc3)N2[C@H](c2ccc(OCCO)cc2)[C@@]12C(=O)N(C(=O)OCCOC)c1ccc(C#CCCO)cc12`, 1.19. Same read-out and setting: to `CCCCCCCCCCC(O)C1C=CC2C(=O)N(c3ccccc3)C(=O)C2N1Nc1ccccc1F` (stereo unspecified) belongs 0.586; to `COC(=O)C1N=C(c2ccc(OCCCO)cc2)N(c2ccccc2)O1` (stereo unspecified), 0.913; to `COC(=O)[C@@]1(Cc2ccc(F)cc2)[C@H]2c3cc(C(=O)N4CCCC4)n(C)c3C[C@H]2CN1C(=O)c1ccccc1`, 1.34.

Compound `O=C1C2C=CC(C(O)C=Cc3ccc([N+](=O)[O-])cc3)N(Nc3ccccc3)C2C(=O)N1c1ccccc1` (stereo unspecified) gave a composite z-score of 0.967.

Tested on in a further assay: not listed separately
Put plainly: FRG1 expression reporter modulators in myotubes – cell-based, C2C12 myotubes, firefly/Renilla luciferase, luminescence, FRG1 inhibition for FSHD, primary screen (AID 1084). Particulars: FRG1 promoter luciferase, higher = more signal, called active from +8 up or from −8 down.
With `CCOC(=O)C=Cc1cc(F)ccc1O`, the z-score is 0.808 (inactive). Still for that read-out and setting: as for `[N-]=[N+]=Nc1ccccc1[C@@H]1OC(c2ccc(OCCCO)cc2)=N[C@]1(Cc1ccccc1)C(=O)NCc1ccccc1`, the figure is -1.2 (inactive); as for `Cc1ccccc1C(O)C1C=CC2C(=O)NC(=O)C2N1Nc1ccc(Cl)cc1Cl` (stereo unspecified), 0.0623 (inactive). Still for that read-out and setting: as for `COc1ccc([Si](C)(C)[C@H]2[C@H](CCO)O[C@@]3(C(=O)N(Cc4ccccc4)c4ccc(N5CCOC5=O)cc43)[C@@H]2C)cc1`, the figure is -2.79 (inactive); as for `COCC1C2CC[C@H]3C(OCc4ccc(OC)cc4)OC[C@]4(C)[C@H]3C2=C(CN4C(=O)OC(C)(C)C)[C@H](C)C1COC` (stereo partly specified), -0.31 (inactive). Consider `COCCOC(=O)N1C(=O)[C@@]2(c3cc(C#CC4(O)CCCCCC4)ccc31)[C@H](C(=O)N1CCN(c3ncccn3)CC1)[C@H]1C(=O)O[C@H](c3ccccc3)[C@H](c3ccccc3)N1[C@@H]2c1ccccc1OCCO`, for which the z-score is 0.041 (inactive).

Regarding `COc1ccc(C(=O)Nc2cccc(CN3C(=O)[C@@]4(O[C@@H](CC(=O)N(CCO)Cc5ccccc5)[C@H]([Si](C)(C)c5ccc(OC)cc5)[C@H]4C)c4ccccc43)c2)cc1`, the z-score was -2.55 (inactive). Still for that read-out and setting: to `COCCOC(=O)N1C(=O)[C@@]2(c3cc(C#CCNC(N)=O)ccc31)[C@H](c1ccc(O)cc1)N1[C@H](c3ccccc3)[C@H](c3ccccc3)OC(=O)[C@H]1[C@@H]2C(N)=O` belongs 0.0283 (inactive); to `O=C1C2C=CC(C(O)c3cccc(O)c3)N(Nc3ccccc3)C2C(=O)N1c1ccccc1` (stereo unspecified), 1.23 (inactive).

Consider `COc1ccc([Si](C)(C)[C@@H]2[C@@H](CC(=O)N3Cc4ccccc4C[C@H]3CO)O[C@]3(C(=O)N(c4ccccc4)c4ccccc43)[C@H]2C)cc1`, for which the z-score was -3.5 (inactive). Consider `COc1ccc(C(O)C2C=CC3C(=O)N(c4ccccc4)C(=O)C3N2Nc2ccccc2F)cc1` (stereo unspecified), for which the z-score was 0.425 (inactive). The same measure, in the same setting: as for `COCCOC(=O)N1C(=O)[C@@]2(c3cc(C#CCC(C(=O)OC)C(=O)OC)ccc31)[C@H](c1ccc(O)cc1)N1[C@H](c3ccccc3)[C@H](c3ccccc3)OC(=O)[C@H]1[C@@H]2C(=O)NC[C@H](O)c1ccccc1`, the figure is 1.15 (inactive); as for `COCC(=C=CC[C@H](O)c1cccc(OCCO)c1)C[C@H](O)COCc1ccccc1`, 0.574 (inactive). The same measure, in the same setting: to `C=C(C)[C@@H]1CC=C(C(O)C2C=CC3C(=O)N(c4ccccc4)C(=O)C3N2Nc2ccc(C#N)cc2)CC1` (stereo partly specified) belongs -1.74 (inactive); to `COc1ccc(NC(=O)O[C@H]2[C@@H]3OC(=O)[C@H](Cc4cccc(Br)c4)C/C=C/C[C@@H](Cc4cccc(Br)c4)C(=O)O[C@H]3[C@@H](OC)O[C@@H]2CO)cc1`, 3.13 (inactive); to `C=C(/C(=C/C[C@H](OC(=O)c1ccncc1)c1cccc(OCCO)c1)c1cnc2ccccc2c1)C(C)C`, -2.64 (inactive).

On to `CS(=O)(=O)CCOC(=O)C1=CC(CCCO)=CC(C2CC2)N(Cc2cccc(OC(F)(F)F)c2)C=C1C(=O)OCCS(C)(=O)=O` (stereo unspecified), for which the z-score is 0.677 (inactive).

With `NC(=O)[C@H]1[C@@H]2C(=O)O[C@@H](c3ccccc3)[C@@H](c3ccccc3)N2[C@@H](c2ccc(O)cc2)[C@]12C(=O)Nc1ccc(C#CC3=CCCCC3)cc12`, the z-score is 1.23 (inactive).
